This is a sample that favours compounds with a hit; in the whole collection about 3.4% have one here.
hcDAF12 agonist: H. contortus DAF-12 activation, primary screen | HEK293 hcDAF-12 lit1-tk-luc reporter, luminescence; 0% DMSO, 100% Δ7-dafachronic acid | activation, % at 6.8 µM | 1.4% of 370,000 active;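 active = activation above the mean of all tested compounds plus 3 SD, cut at about 5.5% in these data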;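 note: 100% = response to 3 µM Δ7-dafachronic acid high control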
hgDAF-12 ag: activates the H. glycines DAF-12 receptor ligand-binding domain; HEK293 GAL4-hgDAF12 UAS-luciferase reporter, agonist luminescence; normalized to butyrate control; activation, % at 6.8 µM; 1.8% of 370,000 active;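 active = activation above a cutoff set at the mean of all screened compounds plus 3 SD, cut at about 10% in these data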;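 note: 0% = DMSO wells and 100% = sodium butyrate wells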
APP 5'UTR act: APP 5'UTR luciferase reporter activation; activation, % at 2 µM; 1% of 190,000 active; AID 1276; SH-SY5Y APP 5'UTR luciferase reporter, luminescence; zero percent = DMSO vehicle wells;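 active = activation above a set limit, based on mean plus 3 SD of controls, cut at about 140% in these data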
ssDAF12 agonist: activators of S. stercoralis DAF-12 nuclear receptor; activation, % at 6.8 µM; HEK293 ssDAF-12/GRIP1 lit1-tk-luc reporter, luminescence; % of 3 µM dafachronic acid response; 1% of 370,000 active; AID 652126;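 active = activation above the mean over all tested compounds plus 3 SD, cut at about 0.9% in these data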;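 note: 0% = DMSO-only wells and 100% = 3 µM delta7-dafachronic acid wells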
NF-kB expr up: compounds increasing NF-kB expression in human neuronal cells; NF-kB reporter expression; stronger effect = higher value; fold change at 12.5 µM; 1.6% of 190,000 active; AID 1239; in the data active = fold change above about 3.3
Active calls of the source: *; / = no result shown.

SMILES	hcDAF12 agonist	hgDAF-12 ag	APP 5'UTR act	ssDAF12 agonist	NF-kB expr up
Oc1ccc(Br)cc1-c1n[nH]c(=S)n1Cc1ccccc1	4	-2	/	-2	/
O=c1[nH][nH]cc1C=Nc1ccccc1O	-1	-2	22	-1	6.2*
CCCCNC(=O)C(NC(=O)c1ccc(C(F)(F)F)cc1)C(=O)c1ccccc1 (centres undefined)	0	1	/	2.4*	/
CCOc1ccc(OCCn2c(SCC(=O)O)nc3ccccc32)cc1	0	1	/	-1	/
CC(C)c1ccc(C(=O)Nc2cccnc2)cc1	4	10*	/	0	/
COc1ccc(NC(=O)C(=S)NC2CCCCC2)cc1	1	12*	121	-1	0.91
CCCc1nc2c3ccccc3ccn2c1Cc1ccc(OC)cc1C	3	1	/	1.0*	/
COc1ccc(CNC(=O)c2cccc(N3CCCC3=O)c2)cc1	-2	2	-10	1.2*	0.96
CN(C)S(=O)(=O)c1ccc(N2CCCC2)c(C(=O)Nc2nc3ccc(F)cc3s2)c1	5	5	-6	0.9*	0.53
O=C(/C=C/c1ccc(Br)cc1)NC1CCCCCC1	1	5	-5	-1	1.7
C=CCn1c(SCCOC)nc2c1c(=O)[nH]c(=O)n2C	6.5*	-3	-9	-1	1
Cc1cc(C)n(CCN(C)C(=O)CCc2nnc(CCC3CCCCC3)o2)n1	2	12*	70	1.2*	3.1
COc1cccc(NC(=O)Nc2ccc(C)c(Cl)c2)c1	0	13*	55	0	2
COc1ccc(C(=O)C2CCCN(Cc3cc(C)c(O)c(C)c3)C2)c(OC)c1 (centres undefined)	0	0	/	-1	/
O=C(Oc1ccc(-c2ccccc2)cc1)N1CCCCC1	-1	4	5	-1	7*
COc1cccc(-c2ccc(SCc3ccccn3)nn2)c1	2	12*	81	1	3.2
CCOC(=O)[C@]12CCCC=C1N(CCCOC)C(=O)[C@@H]2CC(=O)NCc1ccc(OC)c(OC)c1	-2	-2	/	-1	/
CN(N=Nc1ccc([N+](=O)[O-])cc1)c1ccccc1	2	7	52	6.2*	2.8
N#CCC[C@@H]1CC[C@]2(CCCN(S(=O)(=O)C3CCCCC3)C2)O1	0	1	/	-1	/
Cc1ccc(-n2nc(CC#N)c(C#N)c2N)cc1Cl	5	-1	22	1.3*	1.1
CCOC(=O)N1CCN(C(=O)c2ccc3oc(CCc4ccccc4)nc3c2)CC1	-3	5	/	-2	/
CCOC(=O)CSc1nc2sc3c(c2c(=O)n1-c1ccc(OC)cc1)CCN(C)C3	2	1	/	-1	/
O=C(Nc1cc(Cl)ccc1F)C1CCCN1S(=O)(=O)c1cccc2cccnc12 (centres undefined)	-4	-2	/	-2	/
O=C(NNC(=O)[C@@H]1CCCC[C@@H]1C(=O)O)c1cccs1	1	3	33	-1	1.5
O=C(Nc1ccc(F)cc1)c1cc2cc(Cl)ccc2[nH]1	-2	1	/	-1	/
SMILES	hcDAF12 agonist	hgDAF-12 ag	APP 5'UTR act	ssDAF12 agonist	NF-kB expr up
CCCC[C@H](C(=O)N(C)c1ccccc1)[C@@H](O)c1ccc2ccccc2c1	-2	-3	/	-1	/
CCOc1ccc(-c2c(=O)n(OCc3ccccn3)c3ccccc3[n+]2[O-])cc1	-1	2	-1	-1	1.4
Cc1nn2c(-c3ccco3)nnc2c2ccccc12	5.9*	2	9	0	1.2
Fc1ccc(NC(=S)Nc2cccc3ccccc23)cc1F	4	2	/	0	/
N=C1SC(c2ccccc2)C(=O)N1c1ncc(Cc2ccccc2)s1 (centres undefined)	4	13*	2	-1	1
N#C/C(=N\Nc1cccc(F)c1)C(=N)N1CCCCCC1	5	13*	150*	1.7*	5.2*
O=C1c2ccccc2CN2C(=O)c3ccccc3CN12	0	1	/	0	/
O=C(Cc1ccc2c(c1)CCCC2)Nc1ccc2ccccc2c1	5.7*	4	4	1	0.74
CCOc1cc(/C=C2/SC(=S)N(Cc3ccccc3)C2=O)ccc1O	6.4*	9	/	0	/
O=C(CCc1ccccc1)N[C@H]1[C@H](O)CCC[C@]12C(=O)N(Cc1ccccc1)c1ccccc12	0	4	/	-1	/
Clc1cc(Cl)cc(CNC2CCC23CCC(c2ccccc2)CC3)c1 (centres undefined)	3	0	/	0	/
CSc1nc2ccc(NC(=O)CS(=O)(=O)c3ccccc3)cc2s1	1	11*	/	0	/
CCCS/C(N)=N/N=C/c1ccccc1O	4	10	90	0	3.3*
O=C(NCCc1c[nH]c2ccccc12)OCc1cn(Cc2cc(F)cc(F)c2)nn1	-3	-6	/	-1	/
Cc1cc(=O)[nH]c(SCC(=O)Nc2ccc(F)c(F)c2)n1	-1	6	/	-1	/
CC(=O)c1cccc(NC(=O)Nc2ccc3c(c2)CCC3)c1	-1	4	/	0	/
COc1cccc(-c2nc(N3CC(C)CC(C)C3)c3ccccc3n2)c1O (centres undefined)	5.9*	0	-12	0	0.58
CC(C)Oc1ccc2c(=O)c(-c3ccccc3)coc2c1	3	14*	163*	0	9.5*
CCOC(=O)CNC(=O)c1ccc(OCC(F)(F)F)cc1	1	13*	5	0	0.96
Cc1cc(NS(=O)(=O)c2ccc(NC(=O)CSc3nnc(SCc4ccc(Cl)cc4)s3)cc2)nc(C)n1	-2	-2	/	-2	/
O=C(NCc1c(F)cccc1F)C1CCC(CNS(=O)(=O)c2cccc3cccnc23)CC1 (centres undefined)	-2	-3	/	-1	/
COc1ccc(N(CC(=O)Nc2cc(Cl)ccc2OC)C2=NC3CS(=O)(=O)CC3S2)cc1 (centres undefined)	0	0	/	-1	/
COc1ccc(-c2cc(-c3nnc(SCC(=O)Nc4ccc(-c5nc6ccc(C)cc6s5)cc4)n3N)[nH]n2)cc1	3	13*	/	0	/
CC(=O)c1cccc(NC(=S)NCCC2=CCCCC2)c1	-2	2	/	-2	1.1
COc1ccccc1CNC(=O)c1cc(-c2ccncc2)nc2c(Cl)cccc12	6.0*	0	/	1	/
CCCC1CCC2(CCC(=O)N2CCO)CC1 (centres undefined)	-1	4	/	-2	/
COc1cccc(C(=O)Nc2cccc3ccccc23)c1OC	-1	1	/	-1	/
O=C(NNC(=O)c1cccs1)c1ccc(F)cc1	1	1	/	0	/
CNc1nc(-c2ccc3c(c2)CCN3C(=O)c2cccc(F)c2)cs1	0	11*	/	-1	/
Cc1sc2nc(C3CCCCC3)nc(SCC(=O)N3CC(=O)Nc4ccccc43)c2c1C	0	3	0	1.2*	1

High-throughput results: PubChem BioAssay, several laboratories
